Data from PubChem BioAssay (NCI).
The panel holds about 83,000 compounds, 20% with a hit somewhere; the sample as a whole holds those more often.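 In brief: 96-well plates, 48 h treatment, single concentration, percent growth endpoint.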 Activity calls are given as the source filed them. Rule for the calls: active = growth percent below 10; inactive = the rest.

Experiments:
Assay in all cases: NCI-60 one-dose screen, 48 h (100 = growth as untreated, 0 = no growth, -100 = all killed)
Conditions in all cases: 10 µM unless noted
T-47D breast = test system: T-47D breast
BT-549 breast = test system: BT-549 breast
MDA-MB-435 melanoma = test system: MDA-MB-435 melanoma
SW-620 colon = test system: SW-620 colon
MCF7 breast = test system: MCF7 breast
HCT-116 colon = test system: HCT-116 colon
HCC-2998 colon = test system: HCC-2998 colon
KM12 colon = test system: KM12 colon

Measured: growth

COc1ccc(-c2nc(C#N)c(N3CCC(S(=O)(=O)N4CCOCC4)CC3)o2)cc1
inactive: T-47D breast 96.9% | BT-549 breast 108% | MDA-MB-435 melanoma 99.3% | SW-620 colon 95.7% | MCF7 breast 90.7% | HCT-116 colon 110% | HCC-2998 colon 107% | KM12 colon 97.1%

C#CCOc1cccc(/C(N)=N/C(N)=N/c2nc3ccccc3s2)c1
inactive: T-47D breast 72.3% | BT-549 breast 91.7% | MDA-MB-435 melanoma 104% | SW-620 colon 105% | MCF7 breast 74.2% | HCT-116 colon 80.4% | HCC-2998 colon 109% | KM12 colon 78.7%

O=S(=O)(NCCCNc1nccc(-c2[nH]c(-c3ccccc3)nc2-c2ccc(F)c(O)c2)n1)c1cccc2ccccc12
inactive: T-47D breast 51.3% | BT-549 breast 69.2% | MDA-MB-435 melanoma 36.9% | SW-620 colon 68.9% | MCF7 breast 44.9% | HCT-116 colon 34.6% | HCC-2998 colon 99% | KM12 colon 55.7%

CC(Nc1c(C#N)cnc2ccc(-c3cncc(O)c3)cc12)c1ccccc1 (stereo not drawn)
active: T-47D breast 6.53% | BT-549 breast -18.3% | MCF7 breast 0.808% | HCT-116 colon 3.68% | KM12 colon 4.85%
inactive: MDA-MB-435 melanoma 25.2% | SW-620 colon 10.1% | HCC-2998 colon 19.5%

N#Cc1c(-c2ccc(Br)cc2)cc(-c2c[nH]c3ccccc23)nc1N
inactive: T-47D breast 29.7% | BT-549 breast 32.1% | SW-620 colon 27.8% | MCF7 breast 18.5% | HCT-116 colon 27.6% | HCC-2998 colon 60.3% | KM12 colon 28%
active: MDA-MB-435 melanoma 0.353%

COc1ccc(/C=N/NC(=O)c2c(N)nn(C)c2Nc2ccccc2)cc1
active: MDA-MB-435 melanoma -31%
inactive: T-47D breast 42.4% | BT-549 breast 14% | SW-620 colon 16% | MCF7 breast 17.6% | HCT-116 colon 15% | HCC-2998 colon 59.2% | KM12 colon 27.8%

CN(C)c1ccc(-c2cc(-c3c[nH]c4ccccc34)nc(N)c2C#N)cc1
inactive: T-47D breast 39.9% | BT-549 breast 27.8% | MDA-MB-435 melanoma 13.6% | SW-620 colon 21.4% | MCF7 breast 28% | HCT-116 colon 14.5% | HCC-2998 colon 49.7% | KM12 colon 18.2%

CC/C(=C(/c1ccc(Cl)cc1)c1ccc(OCCN)cc1)c1ccccc1
inactive: T-47D breast 93.1% | BT-549 breast 129% | MDA-MB-435 melanoma 96.7% | SW-620 colon 16.5% | MCF7 breast 54.9% | HCT-116 colon 56% | HCC-2998 colon 83.7% | KM12 colon 84.7%

C#CCN(C)CCCOc1ccc(NC(=O)CCCCCCC(=O)NO)cc1Cl
inactive: BT-549 breast 44.9% | SW-620 colon 11.7% | MCF7 breast 13.4% | HCC-2998 colon 12.9% | KM12 colon 24.8%
active: T-47D breast -2.41% | MDA-MB-435 melanoma -0.594% | HCT-116 colon 2.96%

COc1ccc(NC(=O)CCCCCCNC(=O)C(O)(O)C(F)(F)F)cc1
active: HCT-116 colon 7.44%
inactive: T-47D breast 18.7% | BT-549 breast 76.4% | MDA-MB-435 melanoma 38.8% | SW-620 colon 10.2% | MCF7 breast 38.4% | HCC-2998 colon 55.9% | KM12 colon 41.6%

CC1CCN(CC(=O)Nn2c(COc3ccccc3)nc3ccccc3c2=O)CC1
active: MDA-MB-435 melanoma 5.85%
inactive: T-47D breast 67.8% | BT-549 breast 97.9% | SW-620 colon 57.2% | MCF7 breast 42.4% | HCT-116 colon 81.9% | HCC-2998 colon 89.9% | KM12 colon 45%

COc1ccc(/C=N/NC(=O)CSc2nc(-c3cnccn3)cc(-c3cccs3)c2C#N)cc1
inactive: T-47D breast 68.7% | BT-549 breast 49.2% | MDA-MB-435 melanoma 81.6% | SW-620 colon 93% | MCF7 breast 76.8% | HCT-116 colon 22.4% | HCC-2998 colon 79.1% | KM12 colon 64.7%

CC(C)NC(=O)c1cc(-c2ccc(NC(=O)Nc3ccc(F)cc3)cc2)nc2cccnc12
inactive: T-47D breast 97.8% | BT-549 breast 104% | MDA-MB-435 melanoma 98.7% | SW-620 colon 108% | MCF7 breast 79.9% | HCT-116 colon 95.5% | HCC-2998 colon 108% | KM12 colon 95.7%

Clc1ccc2[nH]cc(-c3nn4cc(-c5cccnc5)nc4s3)c2c1
inactive: T-47D breast 71.5% | BT-549 breast 110% | MDA-MB-435 melanoma 101% | SW-620 colon 104% | MCF7 breast 72.3% | HCT-116 colon 99.8% | HCC-2998 colon 117% | KM12 colon 98%

O=C(Nc1cccc(C(F)(F)F)c1)N1CCN(c2cc(-c3cn(-c4ccccc4)nc3-c3cccc(O)c3)ccn2)CC1
inactive: BT-549 breast 55.4% | MDA-MB-435 melanoma 47.3% | SW-620 colon 52.3% | MCF7 breast 25.3% | HCT-116 colon 27.4% | HCC-2998 colon 86.3% | KM12 colon 32%
active: T-47D breast -5.55%

O=C(/C=C/c1cccc(F)c1)c1cccc(OCCCOc2cccc(C(=O)/C=C/c3cccc(F)c3)c2)c1
active: HCT-116 colon -80.3%
inactive: T-47D breast 69.8% | BT-549 breast 72.1% | MDA-MB-435 melanoma 99.8% | SW-620 colon 14.3% | MCF7 breast 10.2% | HCC-2998 colon 44.2% | KM12 colon 32.6%

O=C(CSc1nc2ccccc2c(=O)n1-c1ccccc1)N/N=C/c1ccc(Oc2ccc(Cl)cc2)cc1
active: HCT-116 colon 5.62%
inactive: T-47D breast 82.5% | BT-549 breast 69.9% | MDA-MB-435 melanoma 84.6% | SW-620 colon 43.1% | MCF7 breast 64.5% | HCC-2998 colon 95.4% | KM12 colon 83.7%

CCCC/C(=C\c1ccc(O)c(O)c1)C(=O)NC(Cc1ccccc1)C(=O)C(=O)NCCc1ccc(OC)cc1 (stereo not drawn)
inactive: T-47D breast 94.9% | BT-549 breast 84.1% | MDA-MB-435 melanoma 94.3% | SW-620 colon 101% | MCF7 breast 95% | HCT-116 colon 92.4% | HCC-2998 colon 102% | KM12 colon 97.9%

O=C(CCCCCCNC(=O)C(O)(O)C(F)(F)F)Nc1ncc(-c2ccc(Br)cc2)s1
active: T-47D breast 3.85% | BT-549 breast -20.5% | MDA-MB-435 melanoma 6.58% | SW-620 colon -16.2% | MCF7 breast 6.6% | HCT-116 colon -26.3% | HCC-2998 colon -54.6% | KM12 colon -67%

Cc1cc(=O)oc2cc(OCCCOc3ccc(/C=C/C(=O)Nc4ccc(Br)cc4)cc3)ccc12
inactive: T-47D breast 57.7% | BT-549 breast 78.8% | MDA-MB-435 melanoma 97.3% | SW-620 colon 57.2% | MCF7 breast 58.9% | HCT-116 colon 85.4% | HCC-2998 colon 96.6% | KM12 colon 88.6%

COC(=O)c1ccc(NC2=C(Cl)C(=O)c3nc(C)ccc3C2=O)cc1
inactive: T-47D breast 31.2% | BT-549 breast 99% | MDA-MB-435 melanoma 60.6% | SW-620 colon 18.3% | MCF7 breast 30.5% | HCT-116 colon 43.1% | HCC-2998 colon 102% | KM12 colon 50.3%

CC1CC(=O)C2=C(C1)Nc1ccc(Br)cc1CC2c1c[nH]c2ccc(Br)cc12 (stereo not drawn)
inactive: T-47D breast 33.4% | BT-549 breast 64.9% | SW-620 colon 33.5% | MCF7 breast 16.7% | HCT-116 colon 24.2% | HCC-2998 colon 69.6% | KM12 colon 28.1%
active: MDA-MB-435 melanoma -18.5%

Clc1ccc2c(N/N=C/c3c[nH]c4ccccc34)ccnc2c1
active: T-47D breast -54.5% | BT-549 breast -89.1% | MDA-MB-435 melanoma -92.9% | SW-620 colon -74.8% | MCF7 breast -72% | HCT-116 colon -91.9% | HCC-2998 colon -92.3% | KM12 colon -77.2%

Cc1cccc(N2CCN(C3=C(Cl)C(=O)c4ncccc4C3=O)CC2)c1
active: T-47D breast -39.5% | MCF7 breast 5.92% | HCT-116 colon -16.3%
inactive: BT-549 breast 97.9% | MDA-MB-435 melanoma 11.8% | SW-620 colon 11% | HCC-2998 colon 107% | KM12 colon 92.2%

N#Cc1c(-c2cccs2)cc(-c2cnccn2)nc1SCC(=O)N/N=C/c1ccccc1
active: SW-620 colon 8.83% | HCT-116 colon -23.6%
inactive: T-47D breast 25.6% | BT-549 breast 14.8% | MDA-MB-435 melanoma 23.6% | MCF7 breast 19.4% | HCC-2998 colon 71% | KM12 colon 33.2%

CN1CCN(Cc2ccc(NC(=O)c3cncc(C#Cc4cnc5ccc(OCC(F)F)nn45)c3)cc2C(F)(F)F)CC1
active: T-47D breast 8.64% | BT-549 breast -16.6% | MDA-MB-435 melanoma -92.6% | SW-620 colon -49.1% | MCF7 breast -66.6% | HCT-116 colon -84.3% | HCC-2998 colon -67% | KM12 colon -53.9%

O=c1[nH][nH]c(-c2ccc(F)cc2)c1-c1nc2ccccc2s1
inactive: T-47D breast 87.7% | BT-549 breast 98.8% | MDA-MB-435 melanoma 104% | SW-620 colon 105% | MCF7 breast 81.2% | HCT-116 colon 93.2% | HCC-2998 colon 107% | KM12 colon 105%

O=C1/C(=C/C=C/c2ccco2)SC(=S)N1Cc1ccccc1
inactive: T-47D breast 75.6% | BT-549 breast 110% | MDA-MB-435 melanoma 92.7% | SW-620 colon 94.2% | MCF7 breast 28.4% | HCT-116 colon 91% | HCC-2998 colon 99.7% | KM12 colon 78.6%

Cc1ccc(N2CCN(C3=C(Cl)C(=O)c4ncccc4C3=O)CC2)cc1
active: T-47D breast -56.1% | MDA-MB-435 melanoma -81.2% | SW-620 colon -79.7% | MCF7 breast -62% | HCT-116 colon -78.1%
inactive: BT-549 breast 103% | HCC-2998 colon 104% | KM12 colon 80%

O=C1[C@H]2Cc3c([nH]c4ccccc34)[C@H](c3ccc(Cl)cc3)N2C(=O)CN1C1CCN(CC2CCCCC2)CC1
inactive: T-47D breast 93% | BT-549 breast 70.8% | MDA-MB-435 melanoma 62.3% | SW-620 colon 72.5% | MCF7 breast 16.2% | HCC-2998 colon 53.4% | KM12 colon 62%
active: HCT-116 colon 5.7%

CCOC(=O)Nc1ccc2c(ccn2C(=O)c2cccc(F)c2)c1
inactive: T-47D breast 45.2% | BT-549 breast 26.1% | SW-620 colon 26.3% | MCF7 breast 26% | HCT-116 colon 25.6% | HCC-2998 colon 43.8% | KM12 colon 24.6%
active: MDA-MB-435 melanoma -45.4%
